# Measured values: the supplement of paper PMC8728848
# The sample as a whole holds a higher share of the strongest signals than the screen did.
# B1: PX14343F-bfa-562-20-562 (Bacteroides fragilis) (protein)
# chain: CDDFLDSFPQDTVTNENFWKSKEDADKVLVDIYASLLPKDAIFFDEAMSDNAYLVWDWWGGAQQVANGSYTTSGEIPTNRWNGSYEVIRKCWFLLEGIEKIEDISEQDKNKIIGETYFMLAYNYYVLTSYFGDVPLVTKTLAIPESKQLVRTPKAEVVDYAINKLKEAAVMLEGLSQEKGRVTADACRFLIARMYLYNGDYSNVLETVKLLEGKYQLYREGDTPYEDLFSGVAENSCEVILSVVCDKRVGEIYTSHGGNGIMLLKGITGEDPYRGVTPSGSLVDAYPMADGRLIHEAGSSYDPKKPYEGRDPRFYQSIVYPTGQIKYLDVETGTVKERLYDPEDPTTVPEHQYNYSQPSATGYMWNKYIDYSVYAMNSVWDCTNDIIVFRYADVLLMKAEALLQTKGESAKEEVCNLIDQLRDRCSCGRVHRENYNSKDELMELLKNERRIELANEGLRYMDLIRWKDAEKNTIVTGVGLTGQMYGAYMRKDGVGKDDKTVDVDNTPRRYIETRYFNASKGYLFPIPQKERDLNPNLTQNPNW
# What was measured:
# Assay in all cases: glycan array binding signal (z-score within array); higher = stronger binding
# Conditions in all cases: glycan notation: IUPAC condensed, linker removed
# [1] = biological target: GalNAc(a1-3)GalNAc
# Summary of the method: (§1)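 Negative Z-scores can be read as non-binding. The Z-score is calculated within each array and then averaged across arrays of one protein sequence at different concentrations or buffers and across linkers. Arrays, 3228 in all, were curated from the Consortium for Functional Glycomics database and kept only where the protein sequence was available.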
# [2] = biological target: GalNAc(b1-4)GlcNAc(b1-2)Man(a1-3)[GalNAc(b1-4)GlcNAc(b1-2)Man(a1-6)]Man(b1-4)GlcNAc(b1-4)GlcNAc
# Summary of the method: as §1
# [3] = biological target: GalNAc(b1-4)GlcNAc(b1-3)GalNAc(b1-4)GlcNAc
# Summary of the method: as §1
# [4] = biological target: Glc(a1-6)Glc(a1-6)Glc
# Summary of the method: as §1
# [5] = biological target: GlcA(b1-3)Gal
# Summary of the method: as §1
# [6] = biological target: GlcNAc(b1-2)Man(a1-3)[GlcNAc(b1-4)][GlcNAc(b1-2)Man(a1-6)]Man(b1-4)GlcNAc(b1-4)[Fuc(a1-6)]GlcNAc
# Summary of the method: as §1
# [7] = biological target: GlcNAc(b1-3)Gal(b1-4)GlcNAc(b1-2)[GlcNAc(b1-3)Gal(b1-4)GlcNAc(b1-6)]Man(a1-6)[GlcNAc(b1-3)Gal(b1-4)GlcNAc(b1-2)Man(a1-3)]Man(b1-4)GlcNAc(b1-4)GlcNAc
# Summary of the method: as §1
# [8] = biological target: GlcNAc(b1-3)Gal(b1-4)GlcNAc(b1-3)Gal(b1-4)GlcNAc(b1-2)Man(a1-3)[GlcNAc(b1-3)Gal(b1-4)GlcNAc(b1-3)Gal(b1-4)GlcNAc(b1-2)Man(a1-6)]Man(b1-4)GlcNAc(b1-4)[Fuc(a1-6)]GlcNAc
# Summary of the method: as §1
# [9] = biological target: GlcNAc(b1-3)Gal(b1-4)GlcNAc(b1-3)Gal(b1-4)GlcNAc(b1-2)[GlcNAc(b1-3)Gal(b1-4)GlcNAc(b1-3)Gal(b1-4)GlcNAc(b1-6)]Man(a1-6)[GlcNAc(b1-3)Gal(b1-4)GlcNAc(b1-3)Gal(b1-4)GlcNAc(b1-2)Man(a1-3)]Man(b1-4)GlcNAc(b1-4)[Fuc(a1-6)]GlcNAc
# Summary of the method: as §1
# [10] = biological target: GlcNAc(b1-3)Gal(b1-4)GlcNAc(b1-3)GalNAc
# Summary of the method: as §1
# [11] = biological target: Kdn(a2-3)Gal(b1-4)[Fuc(a1-3)]GlcNAc
# Summary of the method: as §1
# [12] = biological target: Man(a1-2)Man(a1-2)Man(a1-3)Man
# Summary of the method: as §1
# [13] = biological target: Neu5Ac(a2-3)Gal(b1-3)GalNAc
# Summary of the method: as §1
# [14] = biological target: Neu5Ac(a2-3)Gal(b1-3)GalNAc6S
# Summary of the method: as §1
# [15] = biological target: Neu5Ac(a2-3)Gal(b1-3)GlcNAc(b1-6)GalNAc
# Summary of the method: as §1
# [16] = biological target: Neu5Ac(a2-3)Gal(b1-3)[Fuc(a1-4)]GlcNAc(b1-3)Gal(b1-3)[Fuc(a1-4)]GlcNAc
# Summary of the method: as §1
# [17] = biological target: Neu5Ac(a2-3)Gal(b1-3)[Neu5Ac(a2-6)]GlcNAc(b1-3)[Fuc(a1-3)[Gal(b1-4)]GlcNAc(b1-6)]Gal(b1-4)Glc
# Summary of the method: as §1
# [18] = biological target: Neu5Ac(a2-3)Gal(b1-4)GlcNAc(b1-3)Gal(b1-4)GlcNAc(b1-3)[Neu5Ac(a2-3)Gal(b1-4)GlcNAc(b1-3)Gal(b1-4)GlcNAc(b1-6)]GalNAc
# Summary of the method: as §1
# [19] = biological target: Neu5Ac(a2-3)Gal(b1-4)GlcNAc(b1-6)[Gal(b1-3)]GalNAc
# Summary of the method: as §1
# [20] = biological target: Neu5Ac(a2-3)Gal(b1-4)[Fuc(a1-3)]GlcNAc(b1-3)Gal(b1-4)GlcNAc
# Summary of the method: as §1
# [21] = biological target: Neu5Ac(a2-6)Gal(b1-4)GlcNAc(b1-2)Man(a1-3)[Neu5Ac(a2-6)Gal(b1-4)GlcNAc(b1-2)Man(a1-6)]Man(b1-4)GlcNAc(b1-4)[Fuc(a1-6)]GlcNAc
# Summary of the method: as §1
# [22] = biological target: Neu5Ac(a2-6)Gal(b1-4)GlcNAc(b1-3)Gal(b1-4)GlcNAc(b1-3)Gal(b1-4)GlcNAc
# Summary of the method: as §1
# [23] = biological target: Neu5Ac(a2-6)Gal(b1-4)GlcNAc(b1-3)Gal(b1-4)GlcNAc(b1-3)Gal(b1-4)GlcNAc(b1-2)Man(a1-3)[Neu5Ac(a2-6)Gal(b1-4)GlcNAc(b1-3)Gal(b1-4)GlcNAc(b1-3)Gal(b1-4)GlcNAc(b1-2)Man(a1-6)]GalNAc
# Summary of the method: as §1
# [24] = biological target: Neu5Ac(a2-6)Gal(b1-4)GlcNAc(b1-3)GalNAc
# Summary of the method: as §1
# [25] = biological target: Neu5Ac(a2-8)Neu5Ac(a2-3)[GalNAc(b1-4)]Gal(b1-4)Glc
# Summary of the method: as §1
# [26] = biological target: Neu5Ac(a2-8)Neu5Ac(a2-8)Neu5Ac(a2-3)Gal(b1-4)Glc
# Summary of the method: as §1
# [27] = biological target: Neu5Ac(a2-8)Neu5Gc(a2-3)Gal(b1-4)GlcNAc
# Summary of the method: as §1
# [28] = biological target: Neu5Gc(a2-3)Gal(b1-3)[Fuc(a1-4)]GlcNAc
# Summary of the method: as §1
binder,measurement,setting,value
B1,glycan array binding signal (z-score),[1],0.306
same,glycan array binding signal (z-score),[2],2.1
same,glycan array binding signal (z-score),[3],0.152
same,glycan array binding signal (z-score),[4],-0.43
same,glycan array binding signal (z-score),[5],-0.822
same,glycan array binding signal (z-score),[6],-0.489
same,glycan array binding signal (z-score),[7],1.87
same,glycan array binding signal (z-score),[8],1.72
same,glycan array binding signal (z-score),[9],0.546
same,glycan array binding signal (z-score),[10],0.486
same,glycan array binding signal (z-score),[11],-0.468
same,glycan array binding signal (z-score),[12],-0.59
same,glycan array binding signal (z-score),[13],-0.546
same,glycan array binding signal (z-score),[14],-0.506
same,glycan array binding signal (z-score),[15],1.15
same,glycan array binding signal (z-score),[16],-0.121
same,glycan array binding signal (z-score),[17],-0.957
same,glycan array binding signal (z-score),[18],1.61
same,glycan array binding signal (z-score),[19],-0.723
same,glycan array binding signal (z-score),[20],0.262
same,glycan array binding signal (z-score),[21],1.09
same,glycan array binding signal (z-score),[22],-0.047
same,glycan array binding signal (z-score),[23],2.16
same,glycan array binding signal (z-score),[24],-0.734
same,glycan array binding signal (z-score),[25],1.74
same,glycan array binding signal (z-score),[26],0.121
same,glycan array binding signal (z-score),[27],19.1
same,glycan array binding signal (z-score),[28],-0.055
